SW480 rerep = A quantitative high throughput screen for small molecules that induce DNA re-replication in SW480 colon adenocarcinoma cells. Potency, µM (top dose mostly 46.1 µM), for inactives: at the highest dose re-replication activation, most hits filed as activators. SW480 DNA re-replication, Hoechst DNA content imaging, 48 h. 340,000 tested, 1.8% active; further: % of control where 0% means no effect; nearly all actives have a fitted effect of over 55% in size
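Treated cells incubate 48 hr (37 C, 5% CO2), are stained 40 min with Hoechst, and nuclear fluorescence is enumerated; a rise in nuclei with high DNA signal marks re-replication.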
RORgamma inh = qHTS for inhibitors of ROR gamma transcriptional activity; AID 2551, 2010; 310,000 tested, 5.4% active; Drosophila S2 Gal4-RORgamma UAS-luciferase reporter, 20 h; Potency, µM (top dose mostly 53.6 µM), for the others: at the highest dose activity change, negative = inhibition, usual class: inhibitors; Nuclear receptor ROR-gamma (Mus musculus), P51450; further: on the % scale 0 is the no-effect control and ±100 the full control effect; nearly all actives have a fitted effect of over 60% in size
Target sequence (P51450 whole entry, looked up, the tested form may be a part): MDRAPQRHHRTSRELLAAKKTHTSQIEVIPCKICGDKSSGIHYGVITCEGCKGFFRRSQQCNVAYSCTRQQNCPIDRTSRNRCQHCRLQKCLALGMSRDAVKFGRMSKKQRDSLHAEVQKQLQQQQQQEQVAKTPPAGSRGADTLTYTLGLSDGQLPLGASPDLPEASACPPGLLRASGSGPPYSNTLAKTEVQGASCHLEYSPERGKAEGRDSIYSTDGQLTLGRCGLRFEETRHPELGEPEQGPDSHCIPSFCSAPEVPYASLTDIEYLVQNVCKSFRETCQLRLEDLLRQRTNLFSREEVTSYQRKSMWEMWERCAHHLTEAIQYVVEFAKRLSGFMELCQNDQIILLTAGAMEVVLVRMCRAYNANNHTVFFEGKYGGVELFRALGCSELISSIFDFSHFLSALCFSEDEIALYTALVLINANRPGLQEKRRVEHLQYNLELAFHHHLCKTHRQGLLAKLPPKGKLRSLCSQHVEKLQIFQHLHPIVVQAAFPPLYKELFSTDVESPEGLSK
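Stably transfected Drosophila Schneider cells are the test system, with ROR gamma fused to Gal4 and luciferase under UAS control; luminescence is read after 20 hr of 700 uM copper sulfate induction at ambient temperature.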
MCF10A rerep = A quantitative high throughput screen for small molecules that induce DNA re-replication in MCF 10a normal breast cells | MCF 10A DNA re-replication, Hoechst nuclear intensity, 48 h | Potency, µM (titrated, usually from 46.1 µM), without a hit: at the top dose activity, positive = re-replication, hits mostly activators | 350,000 tested, 2.9% active | AID 624296, 2012; further: % of control where 0% means no effect; nearly all actives have a fitted effect of over 50% in size
VP16 counter = VP16 counterscreen qHTS for inhibitors of ROR gamma transcriptional activity | Potency, µM (doses to about 53.6 µM), without a hit: at the highest dose activity, negative = inhibition, usual class: inhibitors | Drosophila S2 Gal4-VP16 UAS-luciferase, luminescence, 20 h | AID 2546, 2010 | 310,000 tested, 3.5% active;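 further: Gal4-VP16 expression switched on by copper sulfate through the metallothionein promoter; on the % scale 0 is the no-effect control and ±100 the full control effect; nearly all actives have a fitted effect of over 50% in size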
ELG1 repair inh = qHTS screen for small molecules that inhibit ELG1-dependent DNA repair in human embryonic kidney (HEK293T) cells expressing luciferase-tagged ELG1. Potency, µM (titrated, usually from 46.1 µM), inactives show at the highest dose activity change, negative = inhibition, most hits filed as inhibitors. HEK293T ELG1-luciferase reporter, luminescence, 16 h; DNA damage induced by 5-fluorouridine. 330,000 tested, 2.3% active; further: on the % scale 0 is the no-effect control and ±100 the full control effect; nearly all actives have a fitted effect of over 55% in size
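HEK293T cells expressing luciferase-tagged ELG1 (2,000/well) received 5-Fluorouridine plus compound or DMSO for 16 hr at 37 °C. Luciferase was read by ONE-Glo luminescence after 30 min at room temperature.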
An asterisk follows results filed as active; ? = inconclusive; . = not tested or not shown; [ ] = dose if it differs, or a comment. Most compounds without a hit are left out; they make up all but 10% or so of the library. The call rests on the fitted dose curve; in most records, active means well fitted curve in the direction sought with a large enough effect; inconclusive means small, poorly fitted or top-dose-only effect, or another doubt; inactive means no such curve, though single readings can be large; an effect the other way counts as inactive or inconclusive. Potency means the concentration at half of the fitted maximal effect.

SMILES	SW480 rerep	RORgamma inh	MCF10A rerep	VP16 counter	ELG1 repair inh
O=C(N/N=C/c1ccccn1)c1cc(-c2ccncc2)nc2ccccc12	-3.0%	8.91µM*	?	?	?
O=C(Nc1cccc(Cl)c1N1CCOCC1)c1ccc([N+](=O)[O-])o1	7.1%	-7.5%	19.1%	-3.6%	12.6%
O=C1OCC=C1NNC(=O)c1cccnc1	-9.7%	15.3%	-3.0%	3.5%	-15.3%
COc1cc2c(cc1OC)C(C)N(C(=O)c1nccnc1C(=O)O)CC2 (stereo not given)	0.9%	-15.2%	-1.4%	1.4%	-4.0%
Cc1ccc(N(C)S(=O)(=O)c2c(C)noc2/C=C/N(C)C)cc1	14.5%	-21.3%	?	-3.6%	-0.2%
C#CC(=O)N(c1ccc(OC)cc1OC)C(C(=O)NC1CCCC1)c1cccs1 (stereo not given)	?	6.31µM*	?	7.94µM*	1.1%
C[C@H]1[C@H](C)CC[C@]2(C)CC[C@]3(C)C(=CC[C@@H]4[C@@]5(C)CC[C@@H](O)[C@](C)(C(=O)O)[C@@H]5CC[C@]43C)[C@H]12	.	-23.4%	.	5.7%	16.5%
O=C(CCl)N(c1ccccc1)c1c[nH]c2ccccc12	?	14.1µM*	14.6µM*	?	20.6µM*
O=C(N/N=C/c1cn(-c2cccs2)nc1-c1ccccc1)c1ccc(O)cc1	-0.3%	?	?	17.8µM*	?
S=C(NCCc1ccncc1)Nc1ccccc1	-1.1%	-15.8%	4.7%	-0.9%	0.4%
Cc1cc(Cl)ccc1NC(=S)NCCC(c1ccccc1)c1ccccc1	0.4%[9.22 µM]	7.08µM*	12.6µM*	6.31µM*	?
Cc1cc(OCC(=O)Nc2ccc(CN3CCOCC3)cc2)c2c(C)c(C)c(=O)oc2c1	-0.8%	-42.7%	-2.9%	?	?
CCN(C(=O)CSc1ncccn1)c1c(N)n(Cc2ccccc2)c(=O)[nH]c1=O	-8.2%	.	13.7%	.	7.3%
CCC(Cc1ccccc1)NC(=O)CCc1ccccc1 (stereo not given)	-2.6%[9.22 µM]	.	-2.0%	.	3.3%
COc1ccccc1NC(=S)NCCc1c[nH]c2ccccc12	?	14.1µM*	28.1%	?	5.8%
Clc1cccc(Cl)c1Cn1cnc(=NCc2ccco2)c2[nH]cnc21	8.6%	17.8µM*	?	?	-5.5%
CN(C)CCOc1cc(Cl)cc(Cl)c1	0.3%	13.0%	-8.6%	0.0%	?
Cc1ccc(OCC(=O)Nn2c(C)nc3ccccc3c2=O)c(C(C)C)c1	-3.0%	-18.8%	-1.3%	22.4µM*	?
CCc1nc(N2CCN(C(C)=O)CC2)c2c3c(sc2n1)CC(C(C)(C)C)CC3 (stereo not given)	10.3%	?	3.5%	?	?
CC1CCCCN1N=Nc1nc2c([nH]1)c(=O)n(C)c(=O)n2C (stereo not given)	-7.5%	.	-2.9%	.	.
COc1cc(-c2nc3ccccn3c2/N=C/c2cc(OC)c(OC)c(OC)c2)ccc1O	-5.1%	.	3.3%	.	.
COc1ccc(NC(=S)N2CCCN(Cc3cccc(Cl)c3)C2)cc1	12.7%	12.6µM*	?	2.7%[10 µM]	3.5%
COc1cc(S(=O)(=O)Nc2ccccc2C(=O)N2CCCCC2)ccc1NC(C)=O	-12.9%	.	1.5%	.	3.9%
COc1ccc(O)c(/C=N/NC(=O)CCC(=O)Nc2ccc(F)cc2)c1	-3.3%	11.2µM*	24.2%	-15.8%	-11.4%
N#CC1C(C#N)N2CCCN2C1c1ccc(Cl)cc1 (stereo not given)	?	3.0%	4.4%	0.8%	-5.8%
SMILES	SW480 rerep	RORgamma inh	MCF10A rerep	VP16 counter	ELG1 repair inh
COc1cc([N+](=O)[O-])ccc1-c1ccc(/C=N\n2cnnc2)o1	2.8%	-5.2%	-5.2%	-10.8%	1.9%
NC(=O)c1nsc(C(=O)N(c2ccccc2F)C(C(=O)NCc2ccc(F)cc2)c2ccc(O)cc2)c1N (stereo not given)	?	13.9%	23.1µM*	-12.2%	?
Cn1c(CN2CCN(c3ccc(Cl)cc3)CC2)nc2ccccc21	2.0%	6.31µM*	?	?	?
Cc1ccc(NC(=S)Nc2cccnc2)c(S(=O)(=O)N2CCCCC2)c1	-6.0%	?	?	15.8µM*	?
COc1cc2nc(CSc3nc(-c4ccc(F)cc4)cs3)[nH]c(=O)c2cc1OC	-1.1%	6.3%	-0.7%	0.5%	23.1µM*
C/C(=N\Nc1cccc2cccnc12)c1ccc[nH]1	-1.4%	3.55µM*	16.8%	2.7%	?
CCN(CC)CCn1c(NC(=O)c2ccc(C(F)(F)F)cc2)nc2ccccc21	0.5%	0.224µM*	20.6µM*	0.355µM*	?
COC(=O)c1cc(OC)c(OC)cc1NC(=O)c1ccc(C)o1	-0.3%	0.7%	28.4%	-15.1%	23.1µM*
CC(=O)Nc1ccc(NC(=O)C(C)OC(=O)c2ccccc2NS(=O)(=O)c2cccs2)cc1 (stereo not given)	-16.9%	17.6%	11.4%	6.8%	-9.1%
CCOC(=O)c1ccc(NC(=O)c2nc[nH]c2C(=O)N2CCC(C)CC2)cc1	-25.7%[9.22 µM]	10µM*	-0.4%	?	-26.5%
COc1ccc(OC)c(-c2nnc(SCC(=O)N3CCCC3)o2)c1	-13.2%	-25.1%	-0.4%	-2.4%	7.4%
CCOc1cc(C)c(S(=O)(=O)NC2CC(C)(C)NC(C)(C)C2)cc1C	-7.8%	-0.9%	1.6%	3.5%[10 µM]	-0.9%
Cc1cccc(NC(=O)/C(C#N)=C/c2cccc([N+](=O)[O-])c2)n1	?	-1.0%	20.6µM*	-3.9%	1.6%
Brc1cc2c(cc1/C=N/Nc1nc3ccccc3s1)OCO2	?	4.47µM*	12.6µM*	?	?
CCC(=O)NC(c1ccccc1)c1c(O)ccc2ccccc12 (stereo not given)	7.1%	17.9%	?	11.5%	19.4%
N=c1c(C(=O)NCC2CCCO2)cc2c(=O)n3ccccc3nc2n1C1CCCC1 (stereo not given)	?	-20.0%	5.17µM*	2.2%	?
CCOC(=O)c1c(N)sc(C(O)(C(F)(F)F)C(F)(F)F)c1-c1ccc(Cl)cc1	?	?	14.6µM*	?	4.5%
Nc1ccc(-c2nc(-c3ccccc3)nc3ccccc23)cc1	23.1µM*	13.3%	16.4µM*	-2.6%	-12.0%
Cc1cnc(C(=O)OCC(=O)Nc2c(Cl)cc(Cl)cc2Cl)cn1	16.3%	.	-0.4%	.	5.8%
CN(c1cccc(NC(=O)CN(c2ccc(Cl)c(Cl)c2)S(=O)(=O)c2ccccc2)c1)S(C)(=O)=O	.	?	23.5%	-1.3%	16.4µM*
O=C(NC1CCCCC1)C1CC(=O)N(Cc2ccccc2)C1 (stereo not given)	-20.7%	0.4%	1.2%	1.7%	19.2%
Cc1ccc2c(c1)[C@H]1[C@H](CO2)[C@H](c2ccccc2)[C@]2(C)C(=O)Nc3ccc(Cl)cc3C(=O)N12	14.6µM*	.	?	.	?
c1ccc(-c2nc(-c3ccncc3)n[nH]2)nc1	3.7%	5.01µM*	-11.6%	12.6µM*	20.6%
COc1ccc(CN=C2NN=C(c3ccccc3)CS2)cc1	?	2µM*	?	-2.2%	1.4%
